Compound activity (PubChem BioAssay)
Vif-APOBEC3G blk: qHTS for Inhibitors of Vif-A3G Interactions: qHTS; HeLa A3G-eYFP + Vif (tagged APOBEC3G with the HIV-1 protein that degrades it), YFP fluorescence, overnight; Potency, µM (doses to about 46.1 µM), for inactives: at the highest dose activity, negative = active, usual class: inhibitors; actives 0.076% (n = 410,000); AID 602310, 2012; also: potency is read from the fitted curve at half-maximal effect; % is scaled to controls: 0 for no effect and ±100 for the full control effect; nearly all actives have a fitted effect of over 60% in size
Target sequence (Q9HC16 whole entry, looked up): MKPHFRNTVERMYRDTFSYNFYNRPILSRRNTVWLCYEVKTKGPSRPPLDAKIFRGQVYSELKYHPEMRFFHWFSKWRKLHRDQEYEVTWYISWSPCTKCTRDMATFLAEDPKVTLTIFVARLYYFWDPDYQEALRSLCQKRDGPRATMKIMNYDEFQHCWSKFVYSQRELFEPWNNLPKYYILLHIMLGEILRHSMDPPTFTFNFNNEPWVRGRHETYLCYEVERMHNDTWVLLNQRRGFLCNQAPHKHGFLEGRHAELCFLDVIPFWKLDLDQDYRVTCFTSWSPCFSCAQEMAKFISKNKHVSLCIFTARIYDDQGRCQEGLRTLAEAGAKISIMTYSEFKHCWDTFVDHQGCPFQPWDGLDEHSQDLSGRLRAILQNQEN
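Read-out is eYFP fluorescence (Ex 488/Em 500-530) from Vif-expressing HeLa A3G-eYFP cells; more signal means A3G escaped Vif-mediated degradation. Cells plated overnight, compound pinned in, incubated overnight at 37 deg C.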
Giardia kill: Small Molecules that selectively kill Giardia lamblia: qHTS; Giardia lamblia trophozoite viability; activity change, % at 7.66 µM, hits read low; actives 0.15% (n = 340,000); AID 540267, 2011; in the data active = activity change below about -80%; inconclusive = between about -30% and that limit;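 also: parasites exposed to compound for two days anaerobically before the ATP read; % is scaled to controls: 0 for no effect and ±100 for the full control effect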
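Compounds were tested on trophozoites seeded at 100 cells/well and held 48 hrs at 37 deg C anaerobically. An ATP-based luminescent kit measured the remaining live cells.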
Vif-A3F inh: qHTS for Inhibitors of Vif-A3F Interactions: qHTS. HeLa A3F-eYFP + Vif (tagged APOBEC3F with the HIV-1 protein that degrades it), YFP fluorescence increase. Potency, µM (titrated, usually from 46.1 µM), for the others: at the top dose activity, negative = active. actives 0.2% (n = 390,000); also: potency is read from the fitted curve at half-maximal effect; % of control where 0% means no effect; nearly all actives have a fitted effect of over 65% in size
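Fluorescence increase (Ex 488/Em 500-530) after overnight compound treatment at 37 deg C flags inhibition of Vif-driven A3F-eYFP loss in stable HeLa A3F-eYFP/Vif cells seeded overnight beforehand.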
SW480 rereplic: A quantitative high throughput screen for small molecules that induce DNA re-replication in SW480 colon adenocarcinoma cells | SW480 DNA re-replication, Hoechst DNA content imaging, 48 h | Potency, µM (titrated, usually from 46.1 µM), without a hit: top-dose re-replication activation, actives largely listed as activators | actives 1.8% (n = 340,000); also: potency is read from the fitted curve at half-maximal effect; % of control where 0% means no effect; nearly all actives have a fitted effect of over 55% in size
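250 cells/well; 23 nL cpd via pin tool; 48 hr, 37 C, 5% CO2; Hoechst 40 min; imager read of total nuclear intensity, ex 405/em 500-530 nm.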
MCF10A rerep: A quantitative high throughput screen for small molecules that induce DNA re-replication in MCF 10a normal breast cells | MCF 10A DNA re-replication, Hoechst nuclear intensity, 48 h | Potency, µM (titrated, usually from 46.1 µM), without a hit: top-dose activity, positive = re-replication, actives largely listed as activators | actives 2.9% (n = 350,000) | AID 624296, 2012; also: potency is read from the fitted curve at half-maximal effect; % of control where 0% means no effect; nearly all actives have a fitted effect of over 50% in size
IL1B secr inh: qHTS for Inhibitors of Inflammasome Signaling: IL-1-beta AlphaLISA Primary Screen; THP-1 LPS/ATP IL-1B secretion, AlphaLISA, 16 h; hits give low values; actives 4.7% (n = 360,000); activity change, % at 57.5 µM; AID 743279, 2014; in the data active = activity change below about -50%; inconclusive = mostly about -30% to -49%; also: % is scaled to controls: 0 for no effect and ±100 for the full control effect
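THP-1 cells pretreated 1 hr with compounds (up to 57.5 uM final), then stimulated with LPS (250 ng/mL final) plus ATP (1.25 mM final); secreted IL-1B measured by AlphaLISA after 16 hr, decreased signal indicating inhibition.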
Active calls of the source: *; ? = inconclusive; . = not tested or not shown; [ ] = another dose, or the depositor's remark. Sampled rows, rich in hits. Any-hit rate of the full collection: about 6.9%. Unless noted, calls follow the shape of the dose curve; as a rule, active = well fitted curve in the direction sought with a large enough effect; inconclusive = small, poorly fitted or top-dose-only effect, or another doubt; inactive = no such curve, though single readings can be large; an effect the other way counts as inactive or inconclusive.

SMILES | Vif-APOBEC3G blk | Giardia kill | Vif-A3F inh | SW480 rereplic | MCF10A rerep | IL1B secr inh
Cc1cnc(NC(=O)c2cc(S(=O)(=O)N(C)C)ccc2N2CCCC2)s1 | 0% | 11 | 1% | ? | 6.5µM* | -64*
COC(=O)c1ccc(COc2ccccc2/C=C(\C#N)C(=O)Nc2c(C)cc(C)cc2C)cc1 | -17% | 5 | ? | 8.2µM* | 5.8µM* | -79*
O=C(/C=C/c1cccc(F)c1)Nc1cc(S(=O)(=O)N2CCOCC2)ccc1Cl | -5% | -7 | 2% | 10% | ? | ?
CCOc1ccc(CC(=NCCc2ccccc2)C2=C(O)CC(C)(C)CC2=O)cc1OCC | -1% | 1 | -10% | 1% | 0% | -66*
CCOC(=O)[C@]12CCC=C1N(Cc1ccc(Cl)cc1Cl)C(=O)[C@H](CC(=O)NCc1cccs1)C2 | . | . | . | . | . | -61*
O=C(O)CCNc1cc(N2CCN(C(=O)c3ccco3)CC2)c2noc3c2c1C(=O)c1ccccc1-3 | -1% | 3 | ? | ? | -8% | -71*
COc1ccccc1N1CCN(C(=O)c2cc(CC(C)C)on2)CC1 | -6% | . | 0% | . | . | .
Nc1ccc2nn(-c3ccc(F)cc3)nc2c1 | 0% | -21 | 3% | ? | 18µM* | 5
CCc1ccc(NC(=O)c2sc3nc(C)c(Cl)c(C)c3c2NC(=O)c2ccccc2)cc1 | -2% | . | -3% | . | . | .
O=C(NCCc1ccccc1)c1cccc2c1C(=O)N(C1CCCCC1)C2 | -1% | -4 | -8% | -19% | 0% | ?
CC/C(=N/NS(=O)(=O)c1ccc(Cl)cc1)c1ccc(O)cc1 | -6% | -3 | 5% | . | 0% | 0
COc1ccc2nc3cc(Cl)ccc3c(C#N)c2c1 | -17% | -2 | ? | 21µM* | 25% | 18
Cc1nc(NC(=O)/C=C/c2ccccc2)n[nH]1 | -30% | -12 | 1% | ? | ? | -114*
Fc1ccccc1-c1ccc(-c2nc3ccc(Cl)cn3c2Nc2ccc(Cl)cc2)o1 | . | -15 | . | . | . | .
CCN=c1scc(-c2cccs2)n1/N=C/c1cc(OC)ccc1O | -5% | -1 | -1% | ? | 5.8µM* | -62*
Cc1cc(N2CCOCC2)ccc1/C=C1\NC(=O)N(Cc2ccccc2F)C1=O | -15% | 0 | ? | 7% | 5.2µM* | -7
CCN(CC)c1cc2c(cc1F)c(=O)c(S(=O)(=O)c1ccc(OC)cc1)cn2CC | 0% | . | -1% | . | . | .
CCCCc1c(-c2ccccc2OC)ncn1CCc1cccc(F)c1 | . | . | . | . | . | -16
Clc1ccc(/C=N/Nc2nnc(Cl)c3ccccc23)cc1 | -1% | -11 | -2% | -3% | 23% | 38
COc1ccc(-c2oc3cc(O)c(OC)c(O)c3c(=O)c2OC)cc1 | ? | 6 | -5% | ? | 5.2µM* | 48
Cc1ccccc1S(=O)Cc1ccc(C(=O)NC2CCCCCC2)o1 (stereo not given) | 1% | . | -2% | . | . | .
N#CC1=C(N)Oc2cc(N)ccc2C1c1ccccc1F (stereo not given) | ? | 1 | -8% | 18µM* | 18µM* | 32
Cc1cc(-c2nnc(-c3cc4ccccc4oc3=O)o2)c(C)n1-c1ccccc1 | -5% | -14 | -9% | ? | 5.8µM* | -13
Cn1c(=O)n(C/C=C/c2ccccc2)c(=O)c2c1nc1n2CCN1c1ccc(F)cc1 | 4% | . | 0% | . | . | .
O=C1CN(c2ccccc2F)C(=O)CN1c1ccccc1F | 1% | -7 | -2% | -3% | 2% | 5
SMILES | Vif-APOBEC3G blk | Giardia kill | Vif-A3F inh | SW480 rereplic | MCF10A rerep | IL1B secr inh
Cc1ccc2c(c1)-c1c(cnc3cc(-c4ccc(Cl)cc4)nn13)CO2 | 1% | . | 0% | . | . | .
COc1ccccc1C(=O)NC(=S)Nc1cccc2cc(O)ccc12 | 1% | 0 | 0% | 1% | 7% | -85*
O=C(c1ccc(Cl)c([N+](=O)[O-])c1)N(Cc1ccc(Cl)cc1)C1CCS(=O)(=O)C1 (stereo not given) | -12% | 20 | 1% | -3% | 24% | -88*
c1ccc2c(N=NN3CCCCC3)ccnc2c1 | -5% | . | . | . | . | .
O=S(=O)(c1ccc(C(F)(F)F)cc1)N1CCN(c2nc(-c3cccs3)nc3ccccc23)CC1 | . | 3 | . | . | . | .
CN1CCN(CCCNC(=O)c2cc3c(=O)n(C)c4ccccc4c3s2)CC1 | 4% | -13 | -10% | ? | 3% | -81*
CCN(CC)S(=O)(=O)c1ccc(N(C)C)c(NC(=O)C2CCCC2)c1 | 0% | 1 | 1% | 7% | 13% | -54*
Nc1nonc1-c1nc2ccccc2n1CC(=O)N/N=C\c1ccc(-c2ccc(Cl)cc2)o1 | -12% | 18 | -13% | ? | 8.9µM* | ?
COc1ccc(C(C)=O)cc1CSCC(=O)O | 1% | 2 | 11% | 1% | ? | -6
